Bioassay records from PubChem BioAssay.
SNCA expr inhib: SNCA gene expression inhibition. HEK-293 SNCA-luciferase knock-in, luminescence, 24 h. hit rate 0.17% among 140,000. AID 1671194. Potency, µM (titrated, usually from 57.2 µM), for the others: top-dose activity change, negative = inhibition, usual class: inhibitors;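 also: potency is read from the fitted curve at half-maximal effect; plate controls were DMSO cells for no effect and cell-free wells for full effect; nearly all actives have a fitted effect of over 45% in size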
IP6K1 inhibitor: blocks human inositol hexakisphosphate kinase 1; activity change, % (series mostly up to about 58 µM); AID 1645851; IP6K1 kinase, ADP-Glo luminescence, 2 h; hits give low values; hit rate 0.81% among 140,000; in the data active = activity change below about -25%; also: % is scaled to controls: 0 for no effect and ±100 for the full control effect
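ADP-Glo luminescence measures ADP made by human IP6K1 during a 2 h RT reaction with ATP/IP6 (mix at 1.3 mM/130 uM); top library doses 57.5 and 19.1 uM final.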
KDM5B inhibitor: blocks human KDM5B histone demethylase activity; Q9UGL1; KDM5B demethylase, FDH-coupled NADH fluorescence (FDH is formaldehyde dehydrogenase); Potency, µM (titrated, usually from 57.7 µM), hits mostly inhibitors; hit rate 2.6% among 220,000; also: potency is read from the fitted curve at half-maximal effect; 0% is about no effect; nearly all actives have a fitted effect of over 70% in size
Target sequence (Q9UGL1 whole entry, looked up): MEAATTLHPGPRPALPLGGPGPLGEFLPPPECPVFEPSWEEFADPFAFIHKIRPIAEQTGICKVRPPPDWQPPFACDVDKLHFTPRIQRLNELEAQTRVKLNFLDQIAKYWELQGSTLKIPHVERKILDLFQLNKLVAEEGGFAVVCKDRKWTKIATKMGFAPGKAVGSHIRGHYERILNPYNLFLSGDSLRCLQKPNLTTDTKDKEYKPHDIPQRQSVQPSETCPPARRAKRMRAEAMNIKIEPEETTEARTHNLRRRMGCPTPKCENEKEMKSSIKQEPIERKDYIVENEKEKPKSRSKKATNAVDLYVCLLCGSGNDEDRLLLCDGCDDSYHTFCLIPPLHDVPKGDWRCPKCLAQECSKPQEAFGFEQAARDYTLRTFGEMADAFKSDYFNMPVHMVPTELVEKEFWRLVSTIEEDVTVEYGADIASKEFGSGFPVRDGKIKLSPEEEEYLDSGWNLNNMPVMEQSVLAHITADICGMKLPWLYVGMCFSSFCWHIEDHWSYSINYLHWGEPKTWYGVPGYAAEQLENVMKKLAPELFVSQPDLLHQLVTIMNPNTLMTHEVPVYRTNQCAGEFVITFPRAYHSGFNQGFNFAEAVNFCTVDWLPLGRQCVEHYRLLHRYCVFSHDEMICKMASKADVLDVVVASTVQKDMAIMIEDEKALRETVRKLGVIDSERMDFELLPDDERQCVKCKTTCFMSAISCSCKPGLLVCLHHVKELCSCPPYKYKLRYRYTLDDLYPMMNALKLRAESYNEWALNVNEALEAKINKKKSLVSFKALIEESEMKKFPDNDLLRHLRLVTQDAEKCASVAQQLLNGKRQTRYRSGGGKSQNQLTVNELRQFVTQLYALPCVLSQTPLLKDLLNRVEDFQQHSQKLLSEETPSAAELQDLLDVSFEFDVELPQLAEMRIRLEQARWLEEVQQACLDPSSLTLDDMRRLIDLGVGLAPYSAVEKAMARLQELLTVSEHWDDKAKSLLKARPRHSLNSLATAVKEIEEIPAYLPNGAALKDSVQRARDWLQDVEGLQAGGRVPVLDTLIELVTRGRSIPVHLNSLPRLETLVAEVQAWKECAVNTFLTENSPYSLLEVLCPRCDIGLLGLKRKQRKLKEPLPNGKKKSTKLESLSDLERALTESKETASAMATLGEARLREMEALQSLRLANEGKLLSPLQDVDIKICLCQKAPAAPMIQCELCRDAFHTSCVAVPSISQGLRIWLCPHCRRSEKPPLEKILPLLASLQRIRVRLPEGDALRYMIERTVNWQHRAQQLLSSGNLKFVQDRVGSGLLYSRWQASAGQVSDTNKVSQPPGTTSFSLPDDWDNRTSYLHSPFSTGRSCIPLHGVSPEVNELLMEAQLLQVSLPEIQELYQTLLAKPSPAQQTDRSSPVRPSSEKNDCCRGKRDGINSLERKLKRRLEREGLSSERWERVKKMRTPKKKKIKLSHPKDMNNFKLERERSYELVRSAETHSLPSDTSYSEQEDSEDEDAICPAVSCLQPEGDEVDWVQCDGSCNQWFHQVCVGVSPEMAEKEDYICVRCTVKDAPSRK
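Compound dilutions met 200 nM (final) KDM5BΔAP for 10 min at room temperature before substrate addition. The substrate mix held 12.5 µM H3K4me3 with cofactors 25 µM α-ketoglutarate and 50 µM Fe²⁺. NADH signal gain over 30 min defined activity.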
SNCA viab count: counter-screen for SNCA expression inhibitors: cell viability; Potency, µM (series often up to 57.1 µM), inactives show at the highest dose activity change, negative = cytotoxicity, actives largely listed as cytotoxic; AID 1671193; hit rate 0.12% among 150,000; HEK-293-SNCA-luc viability, GF-AFC fluorescence, 24 h;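 also: potency is read from the fitted curve at half-maximal effect; 0% = DMSO-treated cells and -100% = medium-only wells without cells; nearly all actives have a fitted effect of over 30% in size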
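Cytotoxicity counterscreen: after 24 h compound treatment of genome-edited SNCA-luciferase HEK-293 cells, live-cell protease substrate GF-AFC read by fluorescence after 30 min; activity scaled between DMSO (0%) and medium-only (-100%), curves Hill-fitted.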
An asterisk follows results filed as active; i = inactive; u = inconclusive; x = not tested or not shown; [ ] = another dose, or the depositor's remark. The list is not random: actives were taken first. Their share in the collection is about 2.9%. Unless noted, calls follow the shape of the dose curve; as a rule, active = well fitted curve in the direction sought with a large enough effect; inconclusive = small, poorly fitted or top-dose-only effect, or another doubt; inactive = no such curve, though single readings can be large; an effect the other way counts as inactive or inconclusive.

SMILES	SNCA expr inhib	IP6K1 inhibitor	KDM5B inhibitor	SNCA viab count
COc1ccc(-c2nc(C)nc3c2CN(C(=O)Nc2ccc(Cl)cc2)CC3)cc1	1.3%	-4.9	x	-8.4%
Cc1ccc(C(=O)NCc2nnc3ccc(-c4ccc(C)c(C)c4)nn23)s1	11.6%	18.2	28.2µM*	-0.6%
COc1cccc(Nc2cc3[nH]ccc3c(C(=O)NCc3c(C)cc(C)[nH]c3=O)n2)c1	0.9%[87.6 µM]	-2.8	u	-13.2%[87.6 µM]
O=C(NCc1ccccc1Cl)C1CCCCN1Cc1ccc(-c2ccsc2)cc1 (centres undefined)	-9.2%	0.6	x	3.9%
O=C1Nc2ccc(-c3ccc4c(c3)OCO4)cc2C(=O)N2CCN(C(=O)C3CCCC3)C[C@@H]12	-12.9%	-18.8	22.4µM*	-3.7%
COc1cc(F)ccc1-c1nc(N2CCOCC2)cc2c1CN(c1ccccc1)C2=O	-26.4%[87.6 µM]	4.2	10µM*	5.1%[87.6 µM]
COc1ccc(-c2nccc3c(=O)cc(N4CCOCC4)oc23)cc1OC	15.2%[87.6 µM]	-3.5	i	-8.0%[87.6 µM]
O=C(NCCCN1CCCc2ccccc21)c1cccnc1N1CC2CC(C1)[C@H]1CCCC(=O)N1C2 (some centres undefined)	-27.3%	15.2	28.2µM*	-7.3%
CCC(=O)c1cc2c(cc1NC(=O)c1ccccc1F)OCCO2	11.6%	19.4	i	0.5%
COCc1nc2nccc(-c3ccc4c(c3)OCCCO4)n2n1	12.6%	6.3	17.8µM*	-2.6%
O=C(NC1CCCCCC1)c1ccc2nccn2c1	149.5%[87.6 µM]	0.3	28.2µM*	-9.6%[87.6 µM]
CN1CC(=O)N(C2CCCNC2)Cc2c1ncnc2N(C)Cc1ccc(F)cc1 (centres undefined)	9.3%	-11.6	22.4µM*	-0.1%
CC(C)n1cc(-c2cc(C(=O)N3CCC(C)(C)C3)c3ccc(F)cc3n2)cn1	18.1%	7.7	31.6µM*	-13.4%
CC(=O)Nc1ccc(C2C(C#N)=C(N)OC3=C2C(=O)CC(C)(C)C3)cc1 (centres undefined)	x	x	i	x
Cc1ccc(-c2nccc3c(=O)cc(N4CCN(C)CC4)oc23)cc1	5.1%[87.6 µM]	-8.3	39.8µM*	-11.0%[87.6 µM]
COCCNC(=O)c1noc(-c2ccc[nH]c2=O)n1	5.9%	-8.8	28.2µM*	0.5%
Cc1cccc(OCCCN)c1	x	x	i	x
O=C(NCCc1nc(Cc2ccccc2)no1)c1ccc2nccn2c1	-2.9%	-13.7	17.8µM*	3.0%
CC(C)c1ccc(-c2nc(-c3cccnn3)no2)c(=O)[nH]1	11.7%	16.4	22.4µM*	2.1%
CN(C)c1ccc(-c2nc(C3CC(=O)N(c4ccc(F)cc4)C3)no2)cc1 (centres undefined)	8.6%	-2.6	31.6µM*	5.2%
COc1ccc(CC(=O)NC2CCCN(Cc3ccc(-c4cccc(OC)c4)cc3)C2)cc1 (centres undefined)	x	4.7	x	x
O=c1c2c(n(Cc3ccccc3)n1-c1ccccc1)CN(Cc1cccnc1)CC2	30.1%[87.6 µM]	-1.4	31.6µM*	-2.6%[87.6 µM]
N#Cc1cccc(CN2CCc3nc(C(=O)Nc4cccc(C(F)(F)F)c4)oc3CC2)c1	u	0.8	35.5µM*	-22.3%
COc1cccc(CNC(=O)c2c(C)noc2-c2cccs2)c1	7.3%	-6.6	u	u
CCCOc1nccnc1NC1CCN(S(=O)(=O)C2CC2)CC1	u	-3.2	15.8µM*	11.2%
SMILES	SNCA expr inhib	IP6K1 inhibitor	KDM5B inhibitor	SNCA viab count
Cc1noc(C)c1-c1cc2cc(CN(C)C)oc2c(Nc2cccnc2)n1	38.4%[87.6 µM]	-11.4	28.2µM*	-0.7%[87.6 µM]
O=c1cc(N2CCOCC2)oc2c(NCc3ccc(F)cc3)nccc12	-5.8%[87.6 µM]	-2.2	35.5µM*	-9.6%[87.6 µM]
COc1ccc(-c2nc(C)nc3c2CCN(CCC(C)C)CC3)cc1	4.4%	1.3	u	-10.7%
O=C(NCCCn1cccn1)c1cccnc1N1CC2CC(C1)[C@H]1CCCC(=O)N1C2 (some centres undefined)	-29.0%	-2.4	28.2µM*	-6.2%
COc1ccc(S(=O)(=O)NCCNc2ncnc3c2c(C)nn3C)cc1	7.5%	1.5	i	7.3%
Cc1nn(-c2ccccc2)c2c1C(C(C)C)N(C1CCN(C(=O)c3ccc(F)cc3)CC1)C2=O (centres undefined)	x	11.3	x	x
Cc1cc(C(F)(F)F)nc(CCNC(=O)C2NCCc3[nH]cnc32)n1 (centres undefined)	13.6%	2.1	i	-3.6%
O=C(NC1CCCC1)C1CCCN(c2nccc(Nc3ccccc3F)n2)C1 (centres undefined)	-26.1%	7.6	x	-11.3%[12.5 µM]
C/C(=N\NC(=O)c1ccc(C)cc1)c1ccc(C)s1	x	x	i	x
COCC(=O)N1CCN2C(=O)c3cc(-c4ccc(OC)cc4)ccc3NC(=O)[C@H]2C1	7.5%[87.6 µM]	4.8	31.6µM*	-1.1%[87.6 µM]
Cc1ccc(C)c(SC(C)C(=O)NC2CCCC2)c1 (centres undefined)	x	x	i	x
CCn1nc(CC(C)C)cc1C(=O)N1C[C@@H](NC(C)=O)[C@H](C(C)C)C1	1.7%	-6.4	35.5µM*	0.0%
COc1cccc(-c2cc3c(=O)n(CCNC(=O)C4CCN(C(C)=O)CC4)ccn3n2)c1	22.3%	-12.9	20µM*	-9.5%
CC(C)(C)OC(=O)NC(Cc1ccccc1)C(=O)Nc1ccccc1 (centres undefined)	x	x	i	x
Cn1ncc2c(C(=O)N3CCOCC3)cc(-c3cccc(C(F)(F)F)c3)nc21	-11.8%	15.4	x	4.7%
CC(NC(=O)C(C)(C)C)C(=O)N1CCN(c2ccccn2)CC1 (centres undefined)	4.9%	7.4	28.2µM*	12.4%
O=C(Nc1ccccc1)c1cc2n(n1)CC(c1ccc(Br)cc1)OC2 (centres undefined)	22.1%	26.8	31.6µM*	7.5%
O=C(NC1CCOCC1)c1ccc2c(c1)C1(CCN(CC3CC3)C1)CN2Cc1ccccc1 (centres undefined)	3.4%	11.2	28.2µM*	-5.5%
O=C(NCc1ccc(Cl)cc1)c1ccc2cc[nH]c2n1	32.7%[87.6 µM]	10.1	112µM*	-4.0%[87.6 µM]
O=C(NCC1(COc2cnccn2)C[C@@H](O)[C@@H](O)C1)c1nc2ccccc2[nH]1 (some centres undefined)	27.8%	8.1	28.2µM*	2.9%
O=C1Nc2ccc(-c3ccco3)cc2C(=O)N2CCN(C(=O)c3ccccc3)C[C@H]12	-34.6%[87.6 µM]	7.5	35.5µM*	2.5%[87.6 µM]
CCOC(=O)C1CCCN(C(=O)c2ccc3oc(-c4cccnc4C)nc3c2)C1 (centres undefined)	-5.8%	11.1	x	9.9%
O=C(COc1ccc(F)cc1)NCC(=O)N1CCN(c2ccccn2)CC1	-12.8%	-4.0	25.1µM*	-4.8%
CCOc1ccc(C(=O)c2oc3ccccc3c2NC(=O)c2cc(-c3ccc(Cl)cc3)on2)cc1	-13.9%	4.2	i	8.5%
CCCCn1c(=O)c(C(=O)NCc2ccc(C(F)(F)F)cc2)nc2cccnc21	-0.7%	10.8	x	0.7%
COc1ccc(CC(=O)N2CCCN(c3cc(-c4ccc(Cl)cc4)[nH]n3)CC2)cc1	-25.0%	-4.5	u	-16.5%
COCC(C)Nc1nccc(C2(c3ccccc3Cl)CCNCC2)n1 (centres undefined)	8.5%	4.8	22.4µM*	-8.2%
O=C(NCc1ccccn1)c1nc(-c2cccnc2)c2ccccn12	17.0%[87.6 µM]	3.3	i	3.9%[87.6 µM]
Fc1ccc(/C=N/Nc2ccc(Cl)c(Cl)c2)cc1F	x	x	i	x
